Shiga inhibitor: inhibitors of Shiga toxin in Vero cells; Vero cells, Shiga toxin protein synthesis inhibition reporter; AID 2315; 290,000 compounds, 9.2% hits; inhibition, % at 38.7 µM; in the data active = inhibition mostly above about 28%, no sharp cut-off; inactive = mostly below about 43%; also: 0% is about no effect
Lassa entry inh: blocks Lassa virus binding to or entry into cells; Lassa virus pseudotype entry inhibition, cell reporter; Potency, µM (top dose mostly 37.9 µM), for the others: at the top dose activity change, negative = inhibition, most hits filed as inhibitors; 300,000 compounds, 1.2% hits; calls by dose curve; tested in HEK293 cells; also: potency is read from the fitted curve at half-maximal effect; % is scaled to controls: 0 for no effect and ±100 for the full control effect; nearly all actives have a fitted effect of over 50% in size
MARV entry inh: Marburg virus entry inhibition; Marburg virus pseudotyped entry inhibition, cell reporter; Potency, µM (titrated, usually from 37.8 µM), for inactives: at the top dose activity change, negative = inhibition, usual class: inhibitors; 300,000 compounds, 1.8% hits; AID 540276; calls by dose curve; tested in HEK293 cells; also: potency is read from the fitted curve at half-maximal effect; % is scaled to controls: 0 for no effect and ±100 for the full control effect
AMA1-RON2 inh: AMA1-RON2 (P. falciparum) interaction inhibition | 360,000 compounds, 0.2% hits | AlphaScreen AMA1-biotinylated RON2 peptide binding | Potency, µM (top dose mostly 58.2 µM), for the others: at the top dose activity change, negative = inhibition, hits mostly inhibitors; active = well fitted inhibition curve with a large enough effect; inconclusive = small, poorly fitted or top-dose-only effect; inactive = no such curve, though single readings can be large or run the other way;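 also: potency is read from the fitted curve at half-maximal effect; 0% = vehicle wells and -100% = peptide control; nearly all actives have a fitted effect of over 45% in size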
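AMA1 (3D7) with his tag at 25 nM final met compounds first, then biotinylated RON2 peptide at 25 nM; detection used donor plus acceptor beads, 10 µg/mL apiece, read by AlphaScreen after 30 min at room temperature.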
Cycloheximide cs: affects cycloheximide protein synthesis inhibition readout, counter-screen; cell reporter, cycloheximide protein synthesis inhibition counterscreen; max response, %; AID 2314; 300,000 compounds, 12% hits; in the data active = max response mostly above about 13%, no sharp cut-off; inactive = mostly below about 14%; also: read at 38.3 µM for the half of the compounds with a filed dose; 0% is about no effect
An asterisk follows results filed as active; u = inconclusive; x = no result given; + = active, no number; [ ] = remark or other dose. The entries come from a sample that favours hits as a whole.

SMILES | Shiga inhibitor | Lassa entry inh | MARV entry inh | AMA1-RON2 inh | Cycloheximide cs
O=C(NCC(=O)N1CCCCCC1)c1ccc(Cl)cc1 | 65* | 20% | u | 2% | 29*
O=C(CCC1CCCN(C(=O)c2ccc3c(c2)OCCO3)C1)NCc1ccccc1F (stereo not drawn) | 77* | 0%[46.1 µM] | u | 16% | 48*
CN(CC(O)COc1ccc(OCC(O)CN(C)C2CCCCC2)cc1)C1CCCCC1 (stereo not drawn) | 23 | u | 10µM* | 5% | -4
OCCCc1nc2ccccc2[nH]1 | -20 | 15%[46.1 µM] | 11%[46.1 µM] | 9% | -5
CCOc1ccc(N2CC(C(=O)Nc3cccc(S(=O)(=O)NC4=NCCC4)c3)CC2=O)cc1 (stereo not drawn) | 2 | x | x | -5% | 2
NC(=O)[C@@H]1CCCN1C(=O)c1ccc2nc(Cc3ccccc3F)oc2c1 | 16 | 28%[46.1 µM] | -19%[46.1 µM] | -6% | 8
O=C(Nc1cccc2ncccc12)c1cc2ccccc2o1 | -2 | 0% | 0% | -1% | -3
CCc1nnc(NC(=O)c2ccc(-c3ccccc3F)o2)s1 | 28 | u | 15%[46.1 µM] | 7% | 22*
Clc1ccc(OCCN2CCCCC2)cc1Cl | -11 | 5% | u | u | 6
O=C1C(Cl)=C(NCCN2CCCCC2)C(=O)c2ccccc21 | 49* | x | x | -20% | 54*
O=C(NCc1ccncc1)c1nc(-c2cccs2)no1 | 2 | 10% | u | -2% | -2
O=C(c1cc(-c2ccco2)on1)N1CCc2ccccc2C1 | 36 | 1% | 12% | 13% | 9
COc1cccc(/C=C/C(=O)OCC(=O)NCC2CCCCC2)c1OC | x | x | x | 6% | x
COc1cccc(NC(=S)NN=C2CCCCCC2)c1 | 53* | -29% | -5%[46.1 µM] | 54% | 26*
COc1ccc(-c2csc(NC(=O)Cc3ccccc3F)n2)cc1OC | 29 | x | u | -20% | 11
COc1ccc(C(=O)Oc2c(CN3CCOCC3)cc(Cl)c3cccnc23)cc1OC | x | x | 0% | 32% | x
N#CC1=C2C=CC=CN2CC1=O | 111* | 9% | 13% | 24% | 30*
COC(=O)C(=Cc1ccc(-c2ccsc2C(=O)OC)o1)C(=O)OC | 45* | -2% | -31%[14.2 µM] | -6% | 38*
Nc1c(-c2cccs2)cnc2c(-c3ccc(F)cc3)cnn12 | 118* | -24%[46.1 µM] | u | 109% | 43*
CC1CCCCC12NC(=O)N(CC(=O)Nc1ccc(N3CCCCC3)cc1)C2=O (stereo not drawn) | x | u | 6% | 3% | x
CCOc1nc(C)ccc1-c1noc(-c2ccccn2)n1 | 34 | 19% | u | 1% | 26*
CNC[C@H]1Oc2ccc(NC(=O)C3CCCCC3)cc2CC(=O)N([C@H](C)CO)C[C@@H]1C | x | x | x | 17% | x
O=C(Nc1ccc2c(c1)OCCO2)Nc1ccc2c(c1)OCO2 | 62* | 8.9µM* | u | -23% | 33*
Oc1ccc(Oc2ncc(Cl)cc2Cl)cc1 | -10 | 1% | -3% | 4% | -3
COC(=O)N1CCN(c2ccc(OC)cc2)CC1 | -19 | 4% | 14% | -7% | 9.4*
SMILES | Shiga inhibitor | Lassa entry inh | MARV entry inh | AMA1-RON2 inh | Cycloheximide cs
COc1cccc(/C=N/n2c(N)nc3ccccc32)c1OC | 37 | -1% | u | -1% | 25*
Cc1cc2nc(/C=C/c3cccnc3)[nH]c2cc1C | 40* | x | x | 12% | 31*
NC(=O)COC(=O)c1cccnc1Nc1ccccc1F | -9 | 19% | 17%[46.1 µM] | 5% | 9
Cc1ccc(NC(=S)NCc2ccccc2)c(C)c1 | 64 | -18% | -4% | -8% | 10*
CN1CCN(c2ccc(-c3nc(-c4ccccc4)no3)cc2[N+](=O)[O-])CC1 | x | u | -3%[46.1 µM] | x | x
CCOc1ccc(NC(=O)c2c(NCc3sccc3C)sc3c2CCCCC3)cc1 | x | -21%[46.1 µM] | x | x | x
COC(=O)CCC(=O)c1oc2ccc(Br)cc2c1N | + | 16% | u | 8% | 41*
CC(C)c1nnc(NC(=O)CSc2ccccc2)s1 | 18 | 13% | u | -2% | 34*
O=C(CN1C(=O)c2ccccc2S1(=O)=O)c1ccc2c(c1)OCCO2 | -20 | x | x | 3% | -5
COc1cccc(NC(=S)Nc2cccc3ccccc23)c1 | 110* | 4%[46.1 µM] | -7%[46.1 µM] | 71% | 85*
O=C(Cn1cnc2ccccc2c1=O)c1ccc2c(c1)OCCO2 | 70* | u | u | -1% | 50*
COc1ccccc1OCc1ccc(C(=O)N2CCN(C(=O)c3ccco3)CC2)cc1 | -9 | -6% | -3% | 14% | -6
COC(=O)c1cccc(NC(=O)c2cc3ccccc3o2)c1 | 35* | x | x | -8% | 29*
CC(=O)Nc1ccc(Nc2ccccc2)cc1 | 59* | x | x | -11% | 27*
CCCCC(=O)N(C)c1c(C)nc2ccc(C(=O)N3CCN(c4ccccc4)CC3)cn12 | x | x | x | 3% | x
COc1ccc([C@H]2C[C@@H](O)[C@H](n3cc(C4CC4)nn3)CN2C(=O)c2cccs2)cc1 | x | x | x | 2% | x
O=C(/C=C/Nc1cccc(F)c1)c1ccco1 | 76* | u | u | -4% | 35*
O=C(NCc1ccc(F)cc1)c1cnccn1 | 19 | 13%[46.1 µM] | -8%[46.1 µM] | 3% | 10*
Nc1nn(-c2ccccc2)nc1C(=O)OCc1ccccc1F | 99 | x | x | x | 31*
CC1=C(c2ccc(C(C)C)cc2)S(=O)(=O)N=C1N1CCN(c2ccccc2F)CC1 | x | -1%[46.1 µM] | -23%[46.1 µM] | x | x
CCN1/C(=C2/OC(=S)N(C)C2=O)Sc2ccccc21 | 3 | 15% | 13% | 0% | -4
Cc1ccc(/C=N/Nc2ccnc3cc(Cl)ccc23)c(C)c1 | -3 | u | u | -11% | -3
COc1ccc(OCC(=O)Nc2ccc3c(c2)CCC3)cc1 | x | x | x | -1% | x
CCOC(=O)C1=CCC(c2ccccc2C)N(S(=O)(=O)c2ccc(C)cc2)C1 (stereo not drawn) | x | x | x | 17% | x
O=C(Cn1[nH]c(=O)c2ccccc2c1=O)N1CCN(S(=O)(=O)c2ccc(Cl)cc2)CC1 | x | x | x | 4% | x
SMILES | Shiga inhibitor | Lassa entry inh | MARV entry inh | AMA1-RON2 inh | Cycloheximide cs
CN(c1ncc(C(F)(F)F)cc1Cl)N1C(=O)c2cccc([N+](=O)[O-])c2C1=O | -6 | x | x | 6% | -3
CC1CCc2sc3nc(NCc4ccco4)n4ncnc4c3c2C1 (stereo not drawn) | 17 | 18% | 0% | -7% | 11
CNC[C@@H]1OCc2ccccc2-c2c(n(C)c3ccccc23)C(=O)N([C@H](C)CO)C[C@H]1C | x | x | x | -4% | x
CC(C)(C)C(=O)Nc1ccc(C(=O)Nc2cccnc2)cc1 | 52 | u | -2% | 8% | 43*
O=C(CCc1nnc2ccc(NCc3ccco3)nn12)Nc1ccc(F)cc1 | 22 | -19%[46.1 µM] | u | 14% | 4
Cc1ccc(-n2nnnc2SCC(=O)Nc2ccc3c(c2)COC3=O)cc1C | -4 | -3% | -3%[46.1 µM] | -9% | 17*
CCC(=O)c1ccc2c(c1)N(CCCN(C)C)c1ccccc1S2 | x | u | 21µM* | -6% | x
C=CCNc1nnc(SCC(=O)N2CCC(C(N)=O)CC2)s1 | x | -5% | 3% | -8% | x
Cc1ccc(-c2csc(N)n2)cc1 | x | 16%[46.1 µM] | 25%[46.1 µM] | -5% | x

Bioassay records as filed in PubChem BioAssay.
